Inconclusive results are not listed. Unless noted, the call rests on the fitted dose curve; in most records, active means well fitted curve in either direction with a large enough effect (not every such curve was filed as active); inconclusive means small, poorly fitted or top-dose-only effect, or another doubt; inactive means flat fitted curve, though single readings scatter.
Experiments:
[1] = AP1 Signaling Pathway (AID 357); details: ME-180 AP-1-bla reporter, EGF-induced, beta-lactamase ratio, 5 h; at 17.2 µM (top of the series) unless noted;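 further: ME-180 reporter cells stimulated with EGF at its EC50 level; on the % scale 0 is the no-effect control and ±100 the full control effect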
How it was run: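 A ratiometric CCF4 readout (405 nm excitation; 460 and 530 nm emission) quantified AP-1-driven beta-lactamase in ME-180 cells after 5 h with compound and EC50 EGF; AC50 values were derived for activators and inhibitors.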

[2] = NFAT Signaling Pathway (AID 444); details: Jurkat NFAT-bla M1, carbachol, beta-lactamase ratio, 5 h; at 17.2 µM (top of the series) unless noted;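 further: carbachol stimulus at about its EC50 of 1 µM final; on the % scale 0 is the no-effect control and ±100 the full control effect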
How it was run: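 Read-out: CCF4 FRET ratio (460 nm/530 nm) after 1 h RT dye loading, used for %activity and AC50 from titration series. Cells: Jurkat NFAT-β-lactamase/M1 line, treated with compound plus 1 uM carbachol for 5 h, 37 °C.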

[3] = Stat Signaling Pathway (AID 446); details: ME-180 SIE beta-lactamase reporter, IL-6 stimulated, 5 h; at 17.2 µM (top of the series) unless noted;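 further: ME-180 cervical cancer cells given 40 pM IL-6 alongside compound; SIE-controlled beta-lactamase reporter measured as 460/530 nm FRET emission ratio; on the % scale 0 is the no-effect control and ±100 the full control effect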
How it was run: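 Reporter line: ME-180 cervical carcinoma, SIE-beta-lactamase. Treatment: compound with 40 pM IL-6, 5 hrs, 37 C, in low-serum OPTI-MEM with 10 mM HEPES pH 7.3. Detection: 460/530 nm fluorescence.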

[4] = molecular target: Glucocorticoid receptor (Homo sapiens) (UniProt P04150); experiment: GR-GFP Redistribution (AID 450;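 active means compounds whose dose series gives a full or clear partial fitted curve of increased nuclear translocation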; further: potency means the concentration at half of the fitted maximal effect)
Sequence of Glucocorticoid receptor (Homo sapiens) (P04150 whole entry, looked up): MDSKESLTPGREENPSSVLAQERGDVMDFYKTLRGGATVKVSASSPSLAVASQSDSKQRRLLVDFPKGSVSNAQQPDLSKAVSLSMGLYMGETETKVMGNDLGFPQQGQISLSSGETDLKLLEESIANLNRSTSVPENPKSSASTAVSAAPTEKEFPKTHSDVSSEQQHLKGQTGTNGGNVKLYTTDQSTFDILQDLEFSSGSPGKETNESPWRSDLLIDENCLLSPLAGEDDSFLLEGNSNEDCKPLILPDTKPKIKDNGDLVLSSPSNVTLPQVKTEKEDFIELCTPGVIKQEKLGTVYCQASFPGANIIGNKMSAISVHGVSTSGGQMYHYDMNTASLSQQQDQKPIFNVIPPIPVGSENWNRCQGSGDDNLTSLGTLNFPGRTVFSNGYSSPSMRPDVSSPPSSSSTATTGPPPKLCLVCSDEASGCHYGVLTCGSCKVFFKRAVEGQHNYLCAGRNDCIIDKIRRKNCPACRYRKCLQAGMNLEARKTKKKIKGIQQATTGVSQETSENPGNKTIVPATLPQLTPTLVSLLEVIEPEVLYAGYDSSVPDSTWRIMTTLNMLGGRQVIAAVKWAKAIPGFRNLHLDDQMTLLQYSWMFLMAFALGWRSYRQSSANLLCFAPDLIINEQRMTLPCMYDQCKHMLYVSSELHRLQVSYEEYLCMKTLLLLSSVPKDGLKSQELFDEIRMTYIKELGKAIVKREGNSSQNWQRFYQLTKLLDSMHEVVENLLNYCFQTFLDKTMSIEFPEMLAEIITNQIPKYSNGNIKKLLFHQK

CCCC(C)n1[nH]c(=O)cc1N (stereo not given)
inactive: activity change, negative = inhibition [1] 11.2% | activity change, negative = inhibition [2] 8.48% | activity, negative = inhibition [3] 3.57% | Potency [4] > 20.6 µM

CCCCOC(=O)CSC1=C(C#N)C(c2ccc3c(c2)OCO3)CC(=O)N1 (stereo not given)
inactive: activity change, negative = inhibition [1] -13% | activity change, negative = inhibition [2] 19.6% | activity, negative = inhibition [3] -9.97% | Potency [4] > 20.6 µM

CCCCSc1nc(O)c(C2OC(=O)c3c2ccc(OC)c3OC)c(=O)n1C (stereo not given)
inactive: activity change, negative = inhibition [1] -4.1% | activity change, negative = inhibition [2] 1.82% | activity, negative = inhibition [3] -7.44% | Potency [4] > 20.6 µM

CCN(CC)CCN1C(=O)C(=O)/C(=C(/O)c2c(C)[nH]c(C(=O)OC)c2C)C1c1ccco1 (stereo not given)
inactive: activity change, negative = inhibition [1] 6.74% | activity change, negative = inhibition [2] -2.14% | activity, negative = inhibition [3] -0.9% | Potency [4] > 20.6 µM

COc1cc(-c2nn3c(-c4ccccn4)nnc3s2)cc(OC)c1OC
inactive: activity change, negative = inhibition [1] 1.69% | activity change, negative = inhibition [2] 10.9% | activity, negative = inhibition [3] 1.47% | Potency [4] > 20.6 µM

S=c1[nH]nc(-c2ccco2)n1Cc1ccccc1
inactive: activity change, negative = inhibition [1] 6.39% | activity change, negative = inhibition [2] 3.89% | activity, negative = inhibition [3] 21.7% | Potency [4] > 20.6 µM

COc1cccc(NC(=O)c2cc(C(=O)Nc3cccc(OC)c3)n(C)n2)c1
inactive: activity change, negative = inhibition [1] -12.7% | activity change, negative = inhibition [2] -14.3% | activity, negative = inhibition [3] -3.92% | Potency [4] > 20.6 µM

O=C(c1coc(=O)c(Br)c1)N1CCCc2ccccc21
inactive: activity change, negative = inhibition [1] 11.9% | activity change, negative = inhibition [2] 0.236% | activity, negative = inhibition [3] 8.49% | Potency [4] > 20.6 µM

CCC(CC)n1[nH]c(=O)cc1N
inactive: activity change, negative = inhibition [1] -9.54% | activity change, negative = inhibition [2] 14.2% | activity, negative = inhibition [3] 2.51% | Potency [4] > 20.6 µM

CCOC(=O)CNC(=O)Nc1ccccc1C(=O)OC
inactive: activity change, negative = inhibition [1] -9.77% | activity change, negative = inhibition [2] 12.3% | activity, negative = inhibition [3] 11.5% | Potency [4] > 20.6 µM

COC(=O)CC(=O)Cc1nc(N)nc(Nc2ccc(C)c(C)c2)n1
inactive: activity change, negative = inhibition [1] 9.64% | activity change, negative = inhibition [2] -5.97% | activity, negative = inhibition [3] 1.4% | Potency [4] > 20.6 µM

C=CCOc1nc2c(c(=O)n(Cc3ccc(Cl)cc3)c(=O)n2C)n1C
inactive: activity change, negative = inhibition [1] -10.1% | activity change, negative = inhibition [2] 4.79% | activity, negative = inhibition [3] 9.68% | Potency [4] > 20.6 µM

Cc1nnc2n(-c3ccccc3)c(=O)c3c4c(sc3n12)CC(C)CC4 (stereo not given)
inactive: activity change, negative = inhibition [1] 3.4% | activity change, negative = inhibition [2] -3.87% | activity, negative = inhibition [3] -2.29% | Potency [4] > 20.6 µM

COc1cccc(C2=CC(c3ccccc3)n3nnnc3N2)c1 (stereo not given)
inactive: activity change, negative = inhibition [1] -3.96% | activity change, negative = inhibition [2] -25.6% | activity, negative = inhibition [3] -10.3% | Potency [4] > 20.6 µM

CN1CCN(CCCCOc2ccc(F)cc2)CC1
inactive: activity change, negative = inhibition [1] 10.9% | activity change, negative = inhibition [2] -9.28% | activity, negative = inhibition [3] -0.445% | Potency [4] > 20.6 µM

O=C(NCC(F)(F)F)N1CCOCC1
inactive: activity change, negative = inhibition [1] 6.11% | activity change, negative = inhibition [2] 0.794% | activity, negative = inhibition [3] -4.01% | Potency [4] > 20.6 µM

N#CC1=C(N)OC2=C(C(=O)CCC2)C1CCc1ccccc1 (stereo not given)
inactive: activity change, negative = inhibition [1] -2.2% | activity change, negative = inhibition [2] -13.6% | activity, negative = inhibition [3] 8.87% | Potency [4] > 20.6 µM

Cc1nc(N2CCOCC2)c(C#N)c2c1COC(C)(C)C2
inactive: activity change, negative = inhibition [1] 0.635% | activity change, negative = inhibition [2] 2.49% | activity, negative = inhibition [3] 7.32% | Potency [4] > 20.6 µM

Cc1nnc2n(-c3ccccc3)c(=O)c3c4c(sc3n12)CCCC4
inactive: activity change, negative = inhibition [1] 21.9% | activity change, negative = inhibition [2] -2.17% | activity, negative = inhibition [3] 10.4% | Potency [4] > 20.6 µM

COc1ccc(CC(=O)n2c(CC#N)nc3ccccc32)cc1OC
inactive: activity change, negative = inhibition [1] -7.74% | activity change, negative = inhibition [2] 10.4% | activity, negative = inhibition [3] -5.7% | Potency [4] > 20.6 µM

N#CC1(P(=O)(c2ccccc2)c2ccccc2)CC1
inactive: activity change, negative = inhibition [1] 0.213% | activity change, negative = inhibition [2] -2.17% | activity, negative = inhibition [3] 1.75% | Potency [4] > 20.6 µM

CC(=O)c1cccc(N=C2NC(=O)C(CO)(CO)S2)c1
inactive: activity change, negative = inhibition [1] 3.54% | activity change, negative = inhibition [2] -3.93% | activity, negative = inhibition [3] 4.42% | Potency [4] > 20.6 µM

N#Cc1nc(COc2ccccc2F)oc1NCCCn1ccnc1
inactive: activity change, negative = inhibition [1] -26.4% | activity change, negative = inhibition [2] -21.7% | activity, negative = inhibition [3] 5.2% | Potency [4] > 20.6 µM

Cc1cc(C)n(CC2CC(=O)N(c3ccc(C)c(Cl)c3)C2=O)n1 (stereo not given)
inactive: activity change, negative = inhibition [1] -6.66% | activity change, negative = inhibition [2] 13.9% | activity, negative = inhibition [3] -4.28% | Potency [4] > 20.6 µM

Cc1cc(C)c2nc(SCCC#N)nc(C)c2c1
inactive: activity change, negative = inhibition [1] -4.73% | activity change, negative = inhibition [2] 11.8% | activity, negative = inhibition [3] 6.57% | Potency [4] > 20.6 µM
